Records with an inconclusive call do not appear. Active and inactive are the calls of the source. Unless noted, the call rests on the fitted dose curve.
Legend:
[1] = Nuclear factor erythroid 2-related factor 2/antioxidant responsive element (Nrf2/ARE) small molecule agonists: qHTS cell viability counter screen in human keratinocytes (AID 1919968; active means well fitted curve in the direction sought with a large enough effect in the repeat runs; an effect the other way counts as inactive or inconclusive; further: nearly all actives have a fitted effect of over 55% in size; further: potency means the concentration at half of the fitted maximal effect)
How it was run: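 KeratinoSens cells (HaCaT keratinocytes stably carrying an ARE-luciferase reporter) were seeded at 1,500 cells/well and rested 5 h at 37 C/5% CO2. They were then exposed to compounds in DMSO for 23 h. Viability was read by CellTiter-Fluor fluorescence after 1 h.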

[2] = Nuclear factor erythroid 2-related factor 2/antioxidant responsive element (Nrf2/ARE) small molecule agonists: luciferase reporter gene qHTS assay in human keratinocytes (AID 1919969); further: nearly all actives have a fitted effect of over 35% in size; further: potency means the concentration at half of the fitted maximal effect
[3] = target: Gonadotropin-releasing hormone receptor (Homo sapiens) (UniProt P30968); assay: Human gonadotropin-releasing hormone receptor (GnRHR) small molecule agonists, calcium flux assay in GnRHR-HEK293 cells (AID 1920063); further: nearly all actives have a fitted effect of over 35% in size
Chain of Gonadotropin-releasing hormone receptor (Homo sapiens) (P30968 whole entry, looked up): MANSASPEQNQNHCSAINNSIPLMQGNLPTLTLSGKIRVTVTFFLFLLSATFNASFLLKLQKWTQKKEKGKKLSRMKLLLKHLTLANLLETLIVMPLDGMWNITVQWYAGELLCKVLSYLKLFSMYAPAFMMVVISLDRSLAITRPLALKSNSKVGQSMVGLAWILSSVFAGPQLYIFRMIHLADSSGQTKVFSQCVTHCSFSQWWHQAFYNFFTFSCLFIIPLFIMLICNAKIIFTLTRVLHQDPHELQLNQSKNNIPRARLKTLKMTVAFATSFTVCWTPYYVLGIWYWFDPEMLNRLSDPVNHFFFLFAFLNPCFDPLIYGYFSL
How it was run: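 HEK293 cells stably expressing human GnRHR were plated 18 h at 37 °C, loaded with calcium dye 1 h at 37 °C, then given compound in agonist mode; fluorescence (Ex/Em 480/540) read kinetically for 3 min at 1 s intervals.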

[4] = target: KiSS-1 receptor (Homo sapiens) (UniProt Q969F8); assay: Human kisspeptin (KISS1R) small molecule agonists, calcium flux assay in KISS1R-HEK293 cells (AID 1920064; active means well fitted curve in the direction sought with a large enough effect in the repeat runs; an effect the other way counts as inactive or inconclusive)
Chain of KiSS-1 receptor (Homo sapiens) (Q969F8 whole entry, looked up): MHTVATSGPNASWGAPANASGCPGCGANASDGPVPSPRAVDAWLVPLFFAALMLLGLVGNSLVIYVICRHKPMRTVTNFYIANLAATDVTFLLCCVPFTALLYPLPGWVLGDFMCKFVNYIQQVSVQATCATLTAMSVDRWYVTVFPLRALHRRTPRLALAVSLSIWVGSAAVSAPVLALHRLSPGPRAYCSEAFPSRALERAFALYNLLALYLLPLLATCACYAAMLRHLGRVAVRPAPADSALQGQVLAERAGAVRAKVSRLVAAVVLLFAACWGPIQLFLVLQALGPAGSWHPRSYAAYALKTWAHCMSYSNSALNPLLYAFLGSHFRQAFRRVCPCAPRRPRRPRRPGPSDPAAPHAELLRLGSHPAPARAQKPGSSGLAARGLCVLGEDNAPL
How it was run: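 HEK293 cells stably expressing human KISS1R were plated 18 h at 37 °C, loaded with calcium dye for 1 h at 37 °C, then given compound by pin tool. Fluorescence (Ex/Em 480/540) was read kinetically for 3 min.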

[5] = G protein-coupled receptor (GPCR) small molecule agonists, calcium flux assay: HEK293 wild type cell line counter screen (AID 1920065)
How it was run: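 Cells were plated and cultured 18 h at 37 C/5% CO2, then loaded with calcium dye for 1 h at 37 C. Compounds in DMSO were pin-transferred in agonist mode, and fluorescence (Ex/Em 480/540) was read kinetically for 3 min at 1 s intervals.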

[6] = p53 small molecule agonists, cell-based qHTS assay with rat liver microsomes (AID 1963578); further: potency means the concentration at half of the fitted maximal effect
How it was run: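 Quantitative HTS of the Tox21 10K library: p53RE-bla cells, rat liver microsomes plus NADPH at 0.5 mg/mL final each, 16 h at 37 C, beta-lactamase fluorescence detection.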

[7] = p53 small molecule agonists, cell-based qHTS assay with human liver microsomes: qHTS cell viability counter screen (AID 1963579); further: nearly all actives have a fitted effect of over 45% in size; further: potency means the concentration at half of the fitted maximal effect
How it was run: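 Viability of p53RE-bla cells is measured as CellTiter-Glo luminescence following a 16 h, 37 C incubation with compound, liver microsomes from human donors and NADPH.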

[8] = p53 small molecule agonists, cell-based qHTS assay with rat liver microsomes: qHTS cell viability counter screen (AID 1963580); further: nearly all actives have a fitted effect of over 45% in size; further: potency means the concentration at half of the fitted maximal effect
How it was run: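 p53RE-bla HCT-116 cells (4,000/well) rested 5 h at 37 C, then given Tox21 compounds in DMSO with rat liver microsomes (0.5 mg/mL final) plus NADPH (0.5 mg/mL final) for 16 h at 37 C. Viability read by CellTiter-Glo luminescence after 30 min at room temperature.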

[9] = p53 small molecule agonists, cell-based qHTS assay: qHTS cell viability counter screen (AID 1963581); further: nearly all actives have a fitted effect of over 45% in size
How it was run: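 p53RE-bla HCT-116 cells were exposed to compounds for 16 h at 37 C; after the beta-lactamase FRET read in the same wells, CellTiter-Glo was added and luminescence (intracellular ATP) read after 30 min at room temperature.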

[10] = target: 5-hydroxytryptamine receptor 2A (Homo sapiens) (UniProt P28223); assay: 5-hydroxytryptamine receptor 2A (HTR2A) small molecule antagonists, cell-based qHTS assay (AID 1963586); further: nearly all actives have a fitted effect of over 45% in size; further: potency means the concentration at half of the fitted maximal effect
Chain of 5-hydroxytryptamine receptor 2A (Homo sapiens) (P28223 whole entry, looked up): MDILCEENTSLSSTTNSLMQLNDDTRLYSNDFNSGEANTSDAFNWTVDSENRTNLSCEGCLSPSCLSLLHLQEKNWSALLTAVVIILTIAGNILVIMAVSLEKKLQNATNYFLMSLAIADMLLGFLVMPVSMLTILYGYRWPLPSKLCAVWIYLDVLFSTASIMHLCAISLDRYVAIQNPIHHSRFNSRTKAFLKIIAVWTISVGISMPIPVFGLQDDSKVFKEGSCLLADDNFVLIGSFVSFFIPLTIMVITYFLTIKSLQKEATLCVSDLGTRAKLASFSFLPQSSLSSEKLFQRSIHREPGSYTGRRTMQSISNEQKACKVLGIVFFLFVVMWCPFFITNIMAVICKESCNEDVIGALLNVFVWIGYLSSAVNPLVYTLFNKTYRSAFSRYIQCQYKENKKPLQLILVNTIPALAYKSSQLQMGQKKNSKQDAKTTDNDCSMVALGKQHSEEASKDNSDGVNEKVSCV
How it was run: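 Antagonist-mode intracellular calcium assay: DOI (4 nM) added after 5 min compound pre-incubation at room temperature to dye-loaded HTR2A-CHO cells. Fluorescence followed for 3 min, sampled every second.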

[11] = target: 5-hydroxytryptamine receptor 2A (Homo sapiens) (UniProt P28223); assay: 5-hydroxytryptamine receptor 2A (HTR2A) small molecule agonists, cell-based qHTS assay (AID 1963587); further: nearly all actives have a fitted effect of over 30% in size
How it was run: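 HTR2A-CHO cells, plated 18 h at 37 C/5% CO2, dye-loaded 1 h at 37 C; compounds in DMSO added by pin tool (agonist mode). Intracellular calcium flux read as kinetic fluorescence on FDSS over 2 min at 1 s intervals.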

[12] = target: Muscarinic acetylcholine receptor M1 (Homo sapiens) (UniProt P11229); assay: Cholinergic receptor muscarinic 1 (CHRM1) small molecule antagonists, cell-based qHTS assay (AID 1963588); further: nearly all actives have a fitted effect of over 40% in size; further: potency means the concentration at half of the fitted maximal effect
Chain of Muscarinic acetylcholine receptor M1 (Homo sapiens) (P11229 whole entry, looked up): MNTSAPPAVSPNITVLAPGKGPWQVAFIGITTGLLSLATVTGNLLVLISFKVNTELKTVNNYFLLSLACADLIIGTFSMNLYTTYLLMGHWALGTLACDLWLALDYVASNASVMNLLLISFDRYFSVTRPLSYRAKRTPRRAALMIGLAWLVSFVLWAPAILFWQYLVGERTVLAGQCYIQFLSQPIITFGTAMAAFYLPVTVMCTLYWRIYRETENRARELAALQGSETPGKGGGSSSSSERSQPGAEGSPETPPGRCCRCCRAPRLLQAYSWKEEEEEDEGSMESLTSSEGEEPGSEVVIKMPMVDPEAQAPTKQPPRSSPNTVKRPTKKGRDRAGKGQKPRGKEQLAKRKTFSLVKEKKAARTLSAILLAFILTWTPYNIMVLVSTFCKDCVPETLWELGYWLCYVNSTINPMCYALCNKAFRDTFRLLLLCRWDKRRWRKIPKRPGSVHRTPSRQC
How it was run: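 CHRM1-CHO calcium-flux assay, antagonist mode. Cells were seeded 18 h, dye-loaded 1 h at 37 C and given compound for 5 min at RT, then acetylcholine was added at 50nM. FDSS fluorescence was read 3 min; 15 concentrations, three runs.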

[13] = target: Muscarinic acetylcholine receptor M1 (Homo sapiens) (UniProt P11229); assay: Cholinergic receptor muscarinic 1 (CHRM1) small molecule agonists, cell-based qHTS assay (AID 1963589); further: nearly all actives have a fitted effect of over 35% in size
How it was run: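 CHO cells stably expressing human CHRM1, seeded 18 h at 37 C/5% CO2, dye-loaded 1 h at 37 C, then given compound in agonist mode; intracellular calcium fluorescence read kinetically at 1 s intervals. Fifteen concentrations, three independent runs.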

[14] = target: Beta-2 adrenergic receptor (Homo sapiens) (UniProt P07550); assay: Adrenergic beta2 receptor (ADRB2) small molecule antagonists, cell-based qHTS assay (AID 1963592); further: series mostly up to about 92 µM; nearly all actives have a fitted effect of over 50% in size
Chain of Beta-2 adrenergic receptor (Homo sapiens) (P07550 whole entry, looked up): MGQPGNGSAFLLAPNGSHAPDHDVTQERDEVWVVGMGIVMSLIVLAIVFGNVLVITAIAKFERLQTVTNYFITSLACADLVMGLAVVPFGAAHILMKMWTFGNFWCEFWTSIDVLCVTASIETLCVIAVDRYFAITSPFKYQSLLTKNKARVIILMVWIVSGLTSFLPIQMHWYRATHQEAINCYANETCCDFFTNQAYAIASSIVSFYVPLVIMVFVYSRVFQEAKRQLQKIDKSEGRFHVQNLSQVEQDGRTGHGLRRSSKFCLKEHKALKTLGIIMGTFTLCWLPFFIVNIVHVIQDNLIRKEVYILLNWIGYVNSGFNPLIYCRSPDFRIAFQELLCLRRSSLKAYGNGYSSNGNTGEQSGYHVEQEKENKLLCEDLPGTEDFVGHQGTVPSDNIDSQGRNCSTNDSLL
How it was run: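 Cells (CHO, stable ADRB2 overexpression) incubated 18-20hr at 37C; compounds added from DMSO; agonist mix (1nM isoproterenol, 100uM IBMX, 25uM Ro-20-1724) added; 0.5hr RT; d2-cAMP and anti-cAMP-cryptate added; 1hr RT; 665/615 nm read.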

[15] = target: D(2) dopamine receptor (Homo sapiens) (UniProt P14416); assay: Dopamine D2 receptor (DRD2) small molecule agonists, cell-based qHTS assay (AID 1963594); further: nearly all actives have a fitted effect of over 35% in size
Chain of D(2) dopamine receptor (Homo sapiens) (P14416 whole entry, looked up): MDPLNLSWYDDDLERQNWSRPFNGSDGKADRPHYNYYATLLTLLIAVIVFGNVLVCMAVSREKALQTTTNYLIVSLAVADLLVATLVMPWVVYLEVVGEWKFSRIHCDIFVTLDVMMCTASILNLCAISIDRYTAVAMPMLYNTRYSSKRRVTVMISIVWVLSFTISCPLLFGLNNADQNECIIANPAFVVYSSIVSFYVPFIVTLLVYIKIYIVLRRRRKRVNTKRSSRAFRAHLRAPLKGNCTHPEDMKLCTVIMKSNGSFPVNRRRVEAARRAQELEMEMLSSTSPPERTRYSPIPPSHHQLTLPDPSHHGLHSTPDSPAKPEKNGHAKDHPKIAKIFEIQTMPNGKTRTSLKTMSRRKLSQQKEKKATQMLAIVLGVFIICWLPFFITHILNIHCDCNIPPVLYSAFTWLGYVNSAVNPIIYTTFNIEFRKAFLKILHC
How it was run: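 HEK293 cells stably expressing DRD2 were cultured 24 h at 37 C, then given Ro20-1724 (0.1 mM final) and compounds for 10 min at room temperature. NKH477 (200nM) was then added for 30 min. cAMP was read by HTRF.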

[16] = target: D(2) dopamine receptor (Homo sapiens) (UniProt P14416); assay: Dopamine D2 receptor (DRD2) small molecule antagonists, cell-based qHTS assay (AID 1963595; active means well fitted inhibition curve with a large enough effect in the signal ratio in the repeat runs, with a control signal flat; the % refers to the signal ratio; further: potency means the concentration at half of the fitted maximal effect)
How it was run: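 Stable D2 receptor HEK293 line, 24 h after seeding. Compound preincubated 10 min, then quinpirole (12 nM) with forskolin analogue NKH477 (200 nM), 30 min, room temperature. Detection by time-resolved FRET of cAMP.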

[17] = cAMP Responsive Elements (CRE) small molecule agonists, cell-based qHTS assay (AID 1963590)
How it was run: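 CRE-bla HEK 293T cells in DMEM with 10% dialyzed FBS, NEAA, pyruvate and 25 mM HEPES were plated 18 h at 37 C/5% CO2, then exposed to compounds in DMSO for 3 h before LiveBLAzer B/G FRET substrate addition.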

[18] = cAMP Responsive Elements (CRE) small molecule antagonists, cell-based qHTS assay (AID 1963591; active means well fitted inhibition curve with a large enough effect in the signal ratio in the repeat runs, not every such curve was filed as active; the % refers to the signal ratio)
How it was run: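 CRE-bla HEK293T cells were plated 18 h at 37 °C/5% CO2, pinned with compound in DMSO, then stimulated with NKH477 at 0.25 uM final for 3 h. LiveBLAzer B/G FRET substrate was added and plates incubated 2 h at room temperature.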

[19] = p53 small molecule agonists, cell-based qHTS assay (AID 1963582; active means well fitted activation curve with a large enough effect in the signal ratio in the repeat runs, not every such curve was filed as active; the % refers to the signal ratio)
How it was run: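 p53RE-bla beta-lactamase reporter cells rested 5 h at 37 C/5% CO2, then received compounds in DMSO by pin transfer and were incubated 16 h at 37 C. LiveBLAzer B/G FRET substrate was loaded for 2 h at room temperature before fluorescence reading.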

[20] = target: Beta-2 adrenergic receptor (Homo sapiens) (UniProt P07550); assay: Adrenergic beta2 receptor (ADRB2) small molecule agonists, cell-based qHTS assay (AID 1963593);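 further: CHO cells stably overexpressing human ADRB2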
How it was run: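 CHO cells stably over-expressing ADRB2 were plated overnight at 37C, then dosed with compounds plus a stimulation mix containing 100uM IBMX and 25uM Ro-20-1724 for 0.5hr at room temperature. cAMP was measured by HTRF competition, 1hr.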

Measured: Potency

O=C(O)COc1ccc2ccccc2c1
not listed: [17] | [18] | [19] | [20]
inactive: all other assays above

CCCCC1C(=O)N(c2ccccc2)N(c2ccc(O)cc2)C1=O (stereo unspecified)
active: [1] 21.1 µM | [2] 10.6 µM
not listed: [16] | [17] | [18] | [19] | [20]
inactive: all other assays above

O[Si](c1ccccc1)(c1ccccc1)c1ccccc1
not listed: [13] | [19] | [20]
inactive: all other assays above

CCOC(=O)C1=C(C)NC(C)=C(C(=O)OCC)C1c1ccccc1/C=C/C(=O)OC(C)(C)C
active: [1] 18.8 µM | [6] 19.9 µM
inactive: [2] | [3] | [4] | [5] | [7] | [8] | [14] | [15] | [16]

NC(CSCC(=O)O)C(=O)O (stereo unspecified)
not listed: [9] | [19] | [20]
inactive: all other assays above

C=C(C)C(=O)OCCOC(=O)CC(C)=O
not listed: [9] | [10] | [15] | [17] | [18] | [20]
inactive: all other assays above

O=C(O)CN1C(=O)c2cccc3cccc(c23)C1=O
not listed: [9] | [15] | [20]
inactive: all other assays above

CCCCNC(=O)NCCCC
not listed: [8] | [16]
inactive: all other assays above

CN(C)CCOC(c1ccccc1)c1ccc(Br)cc1 (stereo unspecified)
active: [10] 6.5 µM | [12] 3.65 µM
not listed: [9] | [18]
inactive: all other assays above

ClCCOCCOCCCl
not listed: [8]
inactive: all other assays above

Cc1c(NC(=O)c2cccnc2)c(=O)n(-c2ccccc2)n1C
not listed: [8]
inactive: all other assays above

CC(C)(C)CC(C)(C)c1ccccc1O
inactive: [2] | [3] | [4] | [5] | [6] | [12] | [13] | [14]
active: [1] 27.4 µM | [7] 41 µM | [8] 41 µM | [16] 61.4 µM

CC1(C)C(=O)NC(=O)N1CO
not listed: [13] | [19]
inactive: all other assays above

O=C1CCCc2c1cc1ccc3cccc4ccc2c1c34
active: [2] 34.8 µM
not listed: [9] | [17] | [19] | [20]
inactive: all other assays above

NS(=O)(=O)c1ccc(C(=O)O)cc1
not listed: [9]
inactive: all other assays above

— PubChem BioAssay (Tox21)
